In the library only some 5.8% were active in any assay of this set; here they are far more common.
SW480 rereplic: A quantitative high throughput screen for small molecules that induce DNA re-replication in SW480 colon adenocarcinoma cells; SW480 DNA re-replication, Hoechst DNA content imaging, 48 h; Potency, µM (doses to about 46.1 µM), without a hit: top-dose re-replication activation, actives largely listed as activators; 340,000 tested, 1.8% active; note: % of control where 0% means no effect; nearly all actives have a fitted effect of over 55% in size
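Image-based read-out: total Hoechst fluorescence of nuclei (405 nm excitation, 500-530 nm emission), with hits raising the fraction of high-intensity nuclei. SW480 colon cells incubated 48 hr with compounds at 37 C.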
12-LOX inh: Primary qHTS assay for inhibitors of human arachidonate 12S-lipoxygenase (ALOX12): Round 2; Polyunsaturated fatty acid lipoxygenase ALOX12 (Homo sapiens), P18054; purified 12hLO, xylenol orange hydroperoxide absorbance; Potency, µM (doses to about 108 µM), without a hit: at the top dose activity change, negative = inhibition, most hits filed as inhibitors; 580,000 tested, 1.1% active; AID 1671190, 2021; note: % is set by controls: 0 for no effect and ±100 for the full control effect
Target sequence (P18054 whole entry, looked up): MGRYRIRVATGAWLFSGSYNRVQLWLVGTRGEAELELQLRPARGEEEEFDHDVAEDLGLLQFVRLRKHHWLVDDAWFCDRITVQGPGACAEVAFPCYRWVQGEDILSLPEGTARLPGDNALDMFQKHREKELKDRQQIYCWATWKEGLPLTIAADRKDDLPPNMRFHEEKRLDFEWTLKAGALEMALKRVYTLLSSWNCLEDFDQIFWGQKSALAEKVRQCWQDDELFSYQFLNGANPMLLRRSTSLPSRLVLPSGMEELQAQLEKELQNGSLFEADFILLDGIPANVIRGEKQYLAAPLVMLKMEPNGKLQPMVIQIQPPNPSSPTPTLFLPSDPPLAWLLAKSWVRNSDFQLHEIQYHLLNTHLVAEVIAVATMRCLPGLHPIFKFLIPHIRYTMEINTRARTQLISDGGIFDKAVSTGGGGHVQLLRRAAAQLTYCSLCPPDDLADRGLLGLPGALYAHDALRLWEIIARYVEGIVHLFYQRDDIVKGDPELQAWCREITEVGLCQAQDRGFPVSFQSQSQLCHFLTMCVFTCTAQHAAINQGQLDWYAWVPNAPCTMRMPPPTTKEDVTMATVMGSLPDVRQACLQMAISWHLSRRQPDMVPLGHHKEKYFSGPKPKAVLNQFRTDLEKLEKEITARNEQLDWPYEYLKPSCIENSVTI
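Hydroperoxide product was detected by ferrous iron/xylenol orange as the 573 to 405 nm absorbance ratio. Arachidonic acid at 40 uM (final) was turned over for 30 min at room temperature by 150 nM human 12hLO, pH 7.0 Hepes buffer, after 15 min compound preincubation.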
PINK1 modulator: A Quantitative High throughput Screen to Identify Chemical Modulators of PINK1 Expression | 410,000 tested, 0.2% active | PINK1 immunofluorescence, high-content cytometry, 24 h | Potency, µM (series often up to 76.6 µM), without a hit: at the top dose activation (PINK1 increase), most hits filed as activators; active = well fitted activation curve with a large enough effect; inconclusive = small, poorly fitted or top-dose-only effect; cell line not stated here; note: % of control where 0% means no effect; nearly all actives have a fitted effect of over 65% in size
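Stable cell line treated 24 h with compounds at 5 concentrations (CCCP controls), then fixed and immunostained for PINK1 plus nuclear and cell stains; PINK1 immunofluorescence quantified by laser-scanning microplate cytometry.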
MCF10A rereplic: A quantitative high throughput screen for small molecules that induce DNA re-replication in MCF 10a normal breast cells; 350,000 tested, 2.9% active; Potency, µM (doses to about 46.1 µM), for the others: at the top dose activity, positive = re-replication, usual class: activators; MCF 10A DNA re-replication, Hoechst nuclear intensity, 48 h; note: % of control where 0% means no effect; nearly all actives have a fitted effect of over 50% in size
KB-V1 MDR tox: qHTS assay for MDR1-selective chemotherapeutics: Primary screen using the drug-selected MDR subline cells KB-V1. KB-V1 MDR cells viability, CellTiter-Glo, 72 h. Potency, µM (titrated, usually from 46.1 µM), most hits filed as cytotoxic. 400,000 tested, 3.4% active; note: % is set by controls: 0 for no effect and ±100 for the full control effect; nearly all actives have a fitted effect of over 60% in size
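Potencies derive from concentration-effect curves fitted to normalized luminescence (CellTiter-Glo) of KB-V1 cells treated for 72 h at 37 degrees C in phenol-red-free DMEM containing 10% FBS.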
KB-3-1 tox: qHTS assay for MDR1-selective chemotherapeutics: Primary screen using the parental adenocarcinoma cell KB-3-1; KB-3-1 viability, CellTiter-Glo ATP luminescence, 72 h; Potency, µM (top dose mostly 46.1 µM), most hits filed as cytotoxic; 400,000 tested, 1.4% active; note: % is set by controls: 0 for no effect and ±100 for the full control effect; nearly all actives have a fitted effect of over 60% in size
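Cytotoxicity in the drug-sensitive parental line KB-3-1 was scored as loss of CellTiter-Glo luminescence following 72 h incubation with compound. Values come from curve fitting of normalized concentration-response data.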
Active calls of the source: *; i = inactive; ? = inconclusive; nt = not tested or not shown; [ ] = remark or other dose. Unless noted, calls come from the whole dose curve; as a rule, active = well fitted curve in the direction sought with a large enough effect; inconclusive = small, poorly fitted or top-dose-only effect, or another doubt; inactive = no such curve, though single readings can be large; an effect the other way counts as inactive or inconclusive. Potency is the fitted concentration of half-maximal effect.

SMILES	SW480 rereplic	12-LOX inh	PINK1 modulator	MCF10A rereplic	KB-V1 MDR tox	KB-3-1 tox
CCC(CC)NC(=O)Nc1ccc(C)cc1Br	nt	-25%	nt	nt	nt	nt
CCc1ccc(-c2cc(C(F)(F)F)n3nc(C(=O)Nc4cnn(Cc5ccc(C)cc5)c4)cc3n2)s1	16%	nt	-2%[38.3 µM]	?	3.7µM*	i
COc1cc(-c2nc3ccc(C)cn3c2NCc2ccccc2)ccc1SC1CCCCC1	?	?	?	18µM*	?	i
O=C(CSc1nc2ccccc2[nH]1)N1CCN(c2ccccc2)CC1	-3%	?	?	12%	16µM*	i
CSc1ccc(CN(C)CC(=O)NC(=O)NCc2ccccc2)cc1	nt	6%	nt	nt	nt	nt
O=C(Nc1ccccc1Sc1ccccc1)C1CC=CCC1 (stereo unspecified)	nt	-3%	nt	nt	nt	nt
Cc1cccc(-n2ncc3c(NC(C)C)ncnc32)c1	-2%	-6%	-1%	6%	i	i
CCCCOC(=O)CSC1=C(C#N)C(c2ccc3c(c2)OCO3)CC(=O)N1 (stereo unspecified)	-3%	-2%	6%	1%	i	i
O=C(O)c1c2c(nc3ccc(S(=O)(=O)N4CCC(C(=O)NCc5ccc(Cl)cc5)CC4)cc13)CCCC2	0%	25µM*	-1%	0%	i	i
O=C(NCC1CCN(C2CC2)C1)Nc1ccc(Cl)cc1 (stereo unspecified)	nt	5%	nt	nt	nt	nt
CC1(C)Cc2c(sc3nn[nH]c(=O)c23)CO1	-1%	?	-1%	-5%	?	i
O=C(CSc1ncnc2ccccc12)Nc1ccc(Cl)cc1Cl	nt	8%	nt	nt	nt	nt
COc1ccc(C(c2c(O)ccc3ccccc23)N2CCOCC2)c(OC)c1 (stereo unspecified)	?	?	-1%	3.3µM*	i	i
O=C(NCc1ccc2c(c1)OCO2)C1CCN(c2ccc(S(=O)(=O)N3CCCC3)cc2)CC1	6%	22%	2%	2%	2.6µM*	?
COc1ccc(OC)c(C(=O)c2coc3ccc(O)cc23)c1	?	0%	13%[38.3 µM]	?	10µM*	?
COC(=O)c1c(NC(=O)/C=C/C(=O)O)sc(C)c1-c1ccc(C)cc1	?	?	-2%	?	?	?
CCc1cccc(N2C(=O)CSC23C(=O)N(Cc2ccccc2F)c2ccccc23)c1 (stereo unspecified)	nt	-21%	23%	nt	15µM*	21µM*
COc1ccc2c(C)c(CCC(=O)Nc3ccccc3OC)c(=O)oc2c1	nt	18%	nt	nt	nt	nt
COc1ccc(CNC(=O)C(=O)NCC2CCCN2S(=O)(=O)c2cccs2)cc1 (stereo unspecified)	7%	9%	8%	1%	?	i
CCc1ccccc1NC(=O)CNC(=O)c1cccc(S(=O)(=O)N2CCN(Cc3ccccc3)CC2)c1	5%	-24%	-1%	8%	16µM*	?
Cc1nn(C)c(C)c1NC(=O)COc1ccc(Cl)cc1Br	-3%	-7%	-1%	16µM*	nt	nt
COc1ccc(-c2cc3n(n2)CC(C)(C(=O)NCc2ccccc2)N(Cc2ccco2)C3=O)cc1 (stereo unspecified)	nt	0%	nt	nt	nt	nt
CCN1CCC2(CC1)Cc1ccccc1CN(S(=O)(=O)c1ccccc1)C2	nt	4%[6.33 µM]	nt	nt	nt	nt
N=c1c(C(=O)NCC2CCCO2)cc2c(=O)n3ccccc3nc2n1Cc1ccco1 (stereo unspecified)	21µM*	?	1%	?	i	i
COc1cccc(CN2CCOC3(CCN(Cc4cccc(Cl)c4)CC3)C2=O)c1	nt	0%[176 µM]	nt	nt	nt	nt
SMILES	SW480 rereplic	12-LOX inh	PINK1 modulator	MCF10A rereplic	KB-V1 MDR tox	KB-3-1 tox
O=[N+]([O-])c1ccccc1S(=O)(=O)Nc1ncccn1	-9%	-6%	-1%	0%	i	i
CC(NC(=O)C1CCCC1)c1ccc(Cl)s1 (stereo unspecified)	nt	-2%	nt	nt	nt	nt
Cc1nn(C)cc1/C=N/NC(=S)Nc1ccccc1	1.6µM*	?	0%[38.3 µM]	12%	?	i
COc1ccc(C(=O)Nc2ccc3[nH]c(-c4cccc(OC)c4)cc(=O)c3c2)cc1	0.65µM*	?	15%	0.58µM*	i	0.73µM*
CCNC(=O)COc1ncnc2ccc(Br)cc12	nt	-47%	nt	nt	nt	nt
CC(Sc1nn(-c2ccc(F)cc2)c(=S)s1)C(=O)c1c(N)n(C)c(=O)n(C)c1=O (stereo unspecified)	-6%	-13%	-1%	29%	6.5µM*	?
O=C(NC1CCCCC1)N1Cc2[nH]cnc2C[C@H]1c1nc(-c2cccc([N+](=O)[O-])c2)no1	nt	6.3µM*	nt	nt	nt	nt
O=C(CN1C(=O)NC(c2ccc(Cl)cc2)C2=C1COC2=O)Nc1ccc(Br)cc1F (stereo unspecified)	nt	4.5µM*	nt	nt	nt	nt
O=C(NC(=S)Nc1ccccc1Br)C1CCCCC1	0%	?	12%	?	16µM*	i
CCn1c(=O)c(C(=O)NCc2ccc(Cl)cc2)c(O)c2ccccc21	-52%	4%	16%	0.58µM*	i	i
CCc1ccc2oc(=O)cc(CN3CCN(CC(=O)NC4CCCC4)CC3)c2c1	nt	-8%	nt	nt	nt	nt
O=C(NC(Cc1c[nH]c2ccccc12)C(=O)N/N=C/c1cccc2ccccc12)c1cccs1 (stereo unspecified)	-8%	-1%	0%	5%	i	i
C/C(c1cccs1)=[N+](\[O-])C(C)/C(=N/O)c1cccs1 (stereo unspecified)	nt	22%	nt	nt	nt	nt
COc1ccccc1CNC(=O)c1[nH]c(C)c(C(C)=O)c1C	?	?	0%	-4%	i	i
Cc1cc(NC(=O)c2ccccc2Cl)ccc1NC(=O)c1ccccc1Cl	-3%	21%	-1%	3%	i	i
Cc1noc(C)c1CSCC(=O)Nc1cccc(C(F)(F)F)c1	-6%	-18%	2%	18µM*	nt	nt
COc1ccc(NC(=O)c2cc(-c3cccnc3)nc3ccccc23)cc1	nt	-23%	nt	nt	nt	nt
O=C1CCCN1CCCNC(=S)Nc1ccc(Nc2ccccc2)cc1	4%	-7%	0%	2%	?	i
